Of roughly 7,900 targets only a part is listed; those with a hit were picked by preference. About 0.6% of all pairs of compound and target were hits.
Experiments:
Experiment in all cases: log2 fold change, soluble protein after heating vs DMSO (PISA); higher = thermal stabilisation; K562 cells, 10 uM, 30 min; active = over 0.2 and 3.5 SD of the protein, either way, in both replicates (recomputed)
saracatinib = compound: CN1CCN(CCOc2cc(OC3CCOCC3)c3c(Nc4c(Cl)ccc5c4OCO5)ncnc3c2)CC1 [saracatinib]
Summary of the method: (§1)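 Soluble protein was quantified by TMTpro 16plex LC-MS/MS after channel sums were equalised. It was obtained as the supernatant after 21,000xg for 90 min from pooled aliquots of K562 cells (2×10^6 cells/mL, 10 μM compound, 30 min) heated for 3 min across 48°C-58°C and extracted in PBS with 0.5% NP-40 at 4°C. Thermal stability values are relative to control samples and come from duplicates. They are given as log2 fold changes.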

sotrastaurin = compound: CN1CCN(c2nc(C3=C(c4c[nH]c5ccccc45)C(=O)NC3=O)c3ccccc3n2)CC1 [sotrastaurin]
Summary of the method: as §1

alvocidib = compound: CN1CC[C@H](c2c(O)cc(O)c3c(=O)cc(-c4ccccc4Cl)oc23)[C@H](O)C1 [alvocidib]
Summary of the method: as §1

Tubastatin A = compound: CN1CCc2c(c3ccccc3n2Cc2ccc(C(=O)NO)cc2)C1 [Tubastatin A]
Summary of the method: as §1

[1] = compound: CNC(=O)C1=CC=CC=C1NC2=NC(=NC=C2Cl)NC3=C(C=C(C=C3)N4CCOCC4)OC
Summary of the method: as §1

defactinib = compound: CNC(=O)c1ccc(Nc2ncc(C(F)(F)F)c(NCc3nccnc3N(C)S(C)(=O)=O)n2)cc1 [defactinib]
Summary of the method: as §1

rucaparib = compound: CNCc1ccc(-c2[nH]c3cc(F)cc4c3c2CCNC4=O)cc1 [rucaparib]
Summary of the method: as §1

[2] = compound: CNc1nc(-c2ccc3c(N)n[nH]c3c2)cc(N2C[C@@H](C(=O)NC3CCCCC3)CC[C@H]2C)n1
Summary of the method: as §1

encorafenib = compound: COC(=O)N[C@@H](C)CNc1nccc(-c2cn(C(C)C)nc2-c2cc(Cl)cc(NS(C)(=O)=O)c2F)n1 [encorafenib]
Summary of the method: as §1

[3] = compound: COC(=O)[C@H](CCSC)NC(=O)C1=C(C=C(C=C1)NC[C@H](CS)N)C2=CC=CC=C2
Summary of the method: as §1

[4] = compound: COC1=CC=C(C=C1)CN2C=CC3=C2C=C(C=C3)C(=O)NO
Summary of the method: as §1

filanesib = compound: CON(C)C(=O)N1N=C(c2cc(F)ccc2F)S[C@@]1(CCCN)c1ccccc1 [filanesib]
Summary of the method: as §1

zotarolimus = compound: CO[C@H]1C[C@@H]2CC[C@@H](C)[C@@](O)(O2)C(=O)C(=O)N2CCCC[C@H]2C(=O)O[C@H]([C@H](C)C[C@@H]2CC[C@H](n3cnnn3)[C@H](OC)C2)CC(=O)[C@H](C)/C=C(\C)[C@@H](O)[C@@H](OC)C(=O)[C@H](C)C[C@H](C)/C=C/C=C/C=C/1C [zotarolimus]
Summary of the method: as §1

idasanutlin = compound: COc1cc(C(=O)O)ccc1NC(=O)[C@@H]1N[C@@H](CC(C)(C)C)[C@](C#N)(c2ccc(Cl)cc2F)[C@H]1c1cccc(Cl)c1F [idasanutlin]
Summary of the method: as §1

alisertib = compound: COc1cc(Nc2ncc3c(n2)-c2ccc(Cl)cc2C(c2c(F)cccc2OC)=NC3)ccc1C(=O)O [alisertib]
Summary of the method: as §1

[5] = compound: COc1cc2nc(-c3cc(F)ccc3O)nc(N[C@@H]3CNC[C@H]3C(C)(C)O)c2cc1OC
Summary of the method: as §1

gefitinib = compound: COc1cc2ncnc(Nc3ccc(F)c(Cl)c3)c2cc1OCCCN1CCOCC1 [gefitinib]
Summary of the method: as §1

[6] = compound: COc1cccc2cc(-c3nc([C@H]4CC[C@H](C(=O)O)CC4)n4ncnc(N)c34)[nH]c12
Summary of the method: as §1

lapatinib = compound: CS(=O)(=O)CCNCc1ccc(-c2ccc3ncnc(Nc4ccc(OCc5cccc(F)c5)c(Cl)c4)c3c2)o1 [lapatinib]
Summary of the method: as §1

pictilisib = compound: CS(=O)(=O)N1CCN(Cc2cc3nc(-c4cccc5[nH]ncc45)nc(N4CCOCC4)c3s2)CC1 [pictilisib]
Summary of the method: as §1

Measured: log2 fold change

DNAJC1 (UniProt Q96KC8)
Chain of UniProt Q96KC8 (Q96KC8 whole entry, looked up): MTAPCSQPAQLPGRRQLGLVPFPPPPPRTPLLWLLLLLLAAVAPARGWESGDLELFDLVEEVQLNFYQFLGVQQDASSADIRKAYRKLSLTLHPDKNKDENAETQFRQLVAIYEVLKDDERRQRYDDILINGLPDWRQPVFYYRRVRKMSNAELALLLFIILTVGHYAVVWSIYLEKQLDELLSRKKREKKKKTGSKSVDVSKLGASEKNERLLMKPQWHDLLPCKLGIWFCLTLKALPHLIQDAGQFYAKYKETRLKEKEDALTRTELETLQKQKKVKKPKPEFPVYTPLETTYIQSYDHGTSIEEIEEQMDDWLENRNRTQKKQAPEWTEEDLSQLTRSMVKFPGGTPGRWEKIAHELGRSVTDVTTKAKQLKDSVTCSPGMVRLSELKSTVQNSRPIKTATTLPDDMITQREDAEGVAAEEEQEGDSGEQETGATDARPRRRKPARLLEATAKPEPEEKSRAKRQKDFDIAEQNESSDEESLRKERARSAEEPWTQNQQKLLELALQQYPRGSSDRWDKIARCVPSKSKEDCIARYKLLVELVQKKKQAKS
inactive: saracatinib -0.02 | sotrastaurin -0.028 | alvocidib -0.012 | Tubastatin A 0.018 | [1] 0.046 | defactinib 0.004 | rucaparib 0.03 | [2] -0.011 | encorafenib 0.003 | [3] 0.005 | [4] -0.023 | filanesib -0.138 | zotarolimus -0.039 | idasanutlin -0.064 | alisertib 0.001 | [5] -0.17 | gefitinib 0.008 | [6] 0.022 | lapatinib -0.078 | pictilisib 0.017

DNAJC19 (UniProt Q96DA6)
Chain of UniProt Q96DA6 (Q96DA6 whole entry, looked up): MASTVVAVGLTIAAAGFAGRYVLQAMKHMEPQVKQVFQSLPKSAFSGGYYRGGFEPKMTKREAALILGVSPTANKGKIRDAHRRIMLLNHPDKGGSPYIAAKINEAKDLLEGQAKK
active: [5] -0.205
inactive: saracatinib 0.025 | sotrastaurin -0.029 | alvocidib -0.021 | Tubastatin A -0.038 | [1] 0.003 | defactinib -0.027 | rucaparib 0.01 | [2] -0.028 | encorafenib -0.044 | [3] -0.012 | [4] 0.096 | filanesib -0.155 | zotarolimus 0.016 | idasanutlin -0.004 | alisertib -0.022 | gefitinib 0.006 | [6] 0.045 | lapatinib -0.012 | pictilisib 0.025

DUS3L (UniProt Q96G46)
Chain of UniProt Q96G46 (Q96G46 whole entry, looked up): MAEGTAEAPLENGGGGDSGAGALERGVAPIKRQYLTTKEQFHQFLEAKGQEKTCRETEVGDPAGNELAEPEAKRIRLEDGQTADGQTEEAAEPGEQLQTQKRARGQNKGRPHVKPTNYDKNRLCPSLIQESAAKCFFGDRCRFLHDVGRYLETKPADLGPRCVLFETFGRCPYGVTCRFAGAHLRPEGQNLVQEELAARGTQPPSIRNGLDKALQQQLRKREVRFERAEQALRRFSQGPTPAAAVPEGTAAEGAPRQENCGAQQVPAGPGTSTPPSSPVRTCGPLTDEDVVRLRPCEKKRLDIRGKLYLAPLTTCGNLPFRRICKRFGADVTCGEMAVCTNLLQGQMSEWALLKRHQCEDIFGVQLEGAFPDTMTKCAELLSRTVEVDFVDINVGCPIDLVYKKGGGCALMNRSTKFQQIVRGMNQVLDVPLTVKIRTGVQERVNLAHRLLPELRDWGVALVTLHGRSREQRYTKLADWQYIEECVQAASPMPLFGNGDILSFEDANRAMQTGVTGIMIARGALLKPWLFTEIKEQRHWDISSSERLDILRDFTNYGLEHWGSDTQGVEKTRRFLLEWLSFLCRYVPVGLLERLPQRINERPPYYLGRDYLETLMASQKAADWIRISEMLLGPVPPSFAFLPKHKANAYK
inactive: saracatinib 0.02 | sotrastaurin -0.155 | alvocidib -0.037 | Tubastatin A -0.028 | [1] 0.022 | defactinib -0.148 | rucaparib 0.204 | [2] -0.033 | encorafenib 0.016 | [3] 0.003 | [4] 0.069 | filanesib 0.018 | zotarolimus 0.001 | idasanutlin 0.011 | alisertib -0.071 | [5] 0.01 | gefitinib 0.02 | [6] 0.035 | lapatinib -0.037 | pictilisib -0.181

CYFIP1 (UniProt Q7L576)
inactive: saracatinib -0.023 | sotrastaurin -0.026 | alvocidib -0.038 | Tubastatin A 0.006 | [1] -0.001 | defactinib -0.049 | rucaparib 0.025 | [2] 0 | encorafenib -0.005 | [3] -0.013 | [4] 0.053 | filanesib -0.027 | zotarolimus 0.039 | idasanutlin -0.028 | alisertib 0.061 | [5] -0.004 | gefitinib 0.008 | [6] 0.013 | lapatinib 0.023 | pictilisib 0.097

DTNBP1 (UniProt Q96EV8)
Chain of UniProt Q96EV8 (Q96EV8 whole entry, looked up): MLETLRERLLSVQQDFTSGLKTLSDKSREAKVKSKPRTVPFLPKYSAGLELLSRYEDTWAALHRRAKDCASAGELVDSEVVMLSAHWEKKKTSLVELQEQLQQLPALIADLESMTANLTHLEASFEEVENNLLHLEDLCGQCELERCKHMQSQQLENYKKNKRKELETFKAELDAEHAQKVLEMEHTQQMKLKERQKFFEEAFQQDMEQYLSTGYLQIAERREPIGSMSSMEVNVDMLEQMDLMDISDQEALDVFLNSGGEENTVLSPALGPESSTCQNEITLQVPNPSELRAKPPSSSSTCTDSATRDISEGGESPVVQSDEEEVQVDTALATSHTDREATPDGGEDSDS
inactive: saracatinib -0.072 | sotrastaurin 0.026 | alvocidib -0.041 | Tubastatin A 0.023 | [1] 0 | defactinib -0.054 | rucaparib -0.015 | [2] 0.005 | encorafenib 0.014 | [3] 0.054 | [4] -0.033 | filanesib -0.115 | zotarolimus -0.009 | idasanutlin -0.068 | alisertib -0.003 | [5] 0.004 | gefitinib 0.018 | [6] 0.044 | lapatinib -0.041 | pictilisib 0.073

EED, A0A5F9ZI63
inactive: saracatinib 0.008 | sotrastaurin -0.065 | alvocidib 0.037 | Tubastatin A -0.041 | [1] -0.057 | defactinib -0.04 | rucaparib 0.125 | [2] -0.052 | encorafenib 0.025 | [3] -0.05 | [4] 0.008 | filanesib 0.115 | zotarolimus -0.01 | idasanutlin 0.08 | alisertib -0.097 | [5] 0.032 | gefitinib 0.006 | [6] 0.018 | lapatinib 0.091 | pictilisib -0.163

DLD (UniProt P09622)
Chain of UniProt P09622 (P09622 whole entry, looked up): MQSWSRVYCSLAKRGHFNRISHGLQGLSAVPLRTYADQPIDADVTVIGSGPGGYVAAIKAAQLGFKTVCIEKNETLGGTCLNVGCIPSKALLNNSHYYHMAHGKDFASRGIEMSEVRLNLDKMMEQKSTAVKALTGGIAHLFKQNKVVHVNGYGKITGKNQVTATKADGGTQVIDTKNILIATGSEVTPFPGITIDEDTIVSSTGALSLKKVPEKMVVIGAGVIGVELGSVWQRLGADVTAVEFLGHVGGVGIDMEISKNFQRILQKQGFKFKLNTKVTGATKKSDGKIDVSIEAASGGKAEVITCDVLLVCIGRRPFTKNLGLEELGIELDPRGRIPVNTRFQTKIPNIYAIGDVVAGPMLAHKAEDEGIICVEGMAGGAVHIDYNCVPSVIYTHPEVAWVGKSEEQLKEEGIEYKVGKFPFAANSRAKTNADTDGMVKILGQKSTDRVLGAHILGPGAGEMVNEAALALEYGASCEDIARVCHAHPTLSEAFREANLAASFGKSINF
inactive: saracatinib 0.055 | sotrastaurin 0.015 | alvocidib 0.026 | Tubastatin A -0.029 | [1] 0.008 | defactinib 0.01 | rucaparib -0.041 | [2] -0.023 | encorafenib -0.011 | [3] 0.047 | [4] -0.003 | filanesib -0.106 | zotarolimus -0.032 | idasanutlin 0.004 | alisertib -0.024 | [5] -0.056 | gefitinib -0.096 | [6] 0.036 | lapatinib -0.015 | pictilisib 0.067

FAAP100 (UniProt Q0VG06)
Chain of UniProt Q0VG06 (Q0VG06 whole entry, looked up): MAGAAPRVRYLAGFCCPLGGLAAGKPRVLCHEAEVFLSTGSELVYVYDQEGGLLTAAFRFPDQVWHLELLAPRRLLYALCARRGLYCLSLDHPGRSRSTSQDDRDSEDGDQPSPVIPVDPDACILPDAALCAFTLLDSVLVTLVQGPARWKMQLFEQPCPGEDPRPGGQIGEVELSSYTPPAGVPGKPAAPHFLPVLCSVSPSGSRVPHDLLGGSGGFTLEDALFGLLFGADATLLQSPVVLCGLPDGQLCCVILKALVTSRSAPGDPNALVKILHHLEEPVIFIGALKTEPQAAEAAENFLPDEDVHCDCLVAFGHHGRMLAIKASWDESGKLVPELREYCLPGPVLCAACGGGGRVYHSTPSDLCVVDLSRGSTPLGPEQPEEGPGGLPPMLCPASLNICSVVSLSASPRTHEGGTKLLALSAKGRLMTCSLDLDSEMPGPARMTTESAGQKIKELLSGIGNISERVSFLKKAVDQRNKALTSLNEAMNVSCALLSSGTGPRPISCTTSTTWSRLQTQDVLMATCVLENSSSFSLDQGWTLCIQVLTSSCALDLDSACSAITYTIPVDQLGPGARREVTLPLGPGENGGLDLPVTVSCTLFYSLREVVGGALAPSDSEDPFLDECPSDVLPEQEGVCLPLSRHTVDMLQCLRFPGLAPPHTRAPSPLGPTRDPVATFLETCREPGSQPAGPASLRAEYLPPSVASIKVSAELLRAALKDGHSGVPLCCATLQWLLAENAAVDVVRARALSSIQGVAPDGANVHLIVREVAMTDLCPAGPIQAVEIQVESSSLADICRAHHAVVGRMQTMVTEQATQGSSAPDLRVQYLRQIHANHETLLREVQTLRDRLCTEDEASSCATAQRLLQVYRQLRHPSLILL
inactive: saracatinib 0.044 | sotrastaurin -0.014 | alvocidib -0.035 | Tubastatin A 0.028 | [1] -0.178 | defactinib -0.044 | rucaparib 0.009 | [2] -0.067 | encorafenib -0.04 | [3] -0.097 | [4] -0.008 | filanesib -0.012 | zotarolimus -0.025 | idasanutlin 0.055 | alisertib -0.044 | [5] -0.095 | gefitinib 0.036 | [6] 0.004 | lapatinib 0.011 | pictilisib -0.067

DCTPP1 (UniProt Q9H773)
Chain of UniProt Q9H773 (Q9H773 whole entry, looked up): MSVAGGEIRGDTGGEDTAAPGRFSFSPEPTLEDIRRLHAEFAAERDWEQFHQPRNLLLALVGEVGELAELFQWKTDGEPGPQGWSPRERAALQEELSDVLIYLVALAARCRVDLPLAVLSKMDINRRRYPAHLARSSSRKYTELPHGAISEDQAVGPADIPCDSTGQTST
inactive: saracatinib 0.012 | sotrastaurin 0.031 | alvocidib -0.033 | Tubastatin A 0.031 | [1] -0.075 | defactinib -0.008 | rucaparib -0.011 | [2] -0.022 | encorafenib -0.072 | [3] 0.002 | [4] 0.023 | filanesib -0.02 | zotarolimus 0.083 | idasanutlin -0.061 | alisertib -0.067 | [5] -0.091 | gefitinib 0 | [6] 0.038 | lapatinib -0.058 | pictilisib -0.05

FADS3 (UniProt Q9Y5Q0)
inactive: saracatinib 0.035 | sotrastaurin 0.037 | alvocidib -0.051 | Tubastatin A -0.061 | [1] 0.026 | defactinib 0.048 | rucaparib 0.024 | [2] -0.079 | encorafenib 0.02 | [3] 0.026 | [4] -0.067 | filanesib -0.151 | zotarolimus -0.062 | idasanutlin 0.007 | alisertib 0.005 | [5] -0.036 | gefitinib 0.04 | [6] 0.168 | lapatinib 0.097 | pictilisib 0.168

EHBP1L1 (UniProt Q8N3D4)
Chain of UniProt Q8N3D4 (Q8N3D4 whole entry, looked up): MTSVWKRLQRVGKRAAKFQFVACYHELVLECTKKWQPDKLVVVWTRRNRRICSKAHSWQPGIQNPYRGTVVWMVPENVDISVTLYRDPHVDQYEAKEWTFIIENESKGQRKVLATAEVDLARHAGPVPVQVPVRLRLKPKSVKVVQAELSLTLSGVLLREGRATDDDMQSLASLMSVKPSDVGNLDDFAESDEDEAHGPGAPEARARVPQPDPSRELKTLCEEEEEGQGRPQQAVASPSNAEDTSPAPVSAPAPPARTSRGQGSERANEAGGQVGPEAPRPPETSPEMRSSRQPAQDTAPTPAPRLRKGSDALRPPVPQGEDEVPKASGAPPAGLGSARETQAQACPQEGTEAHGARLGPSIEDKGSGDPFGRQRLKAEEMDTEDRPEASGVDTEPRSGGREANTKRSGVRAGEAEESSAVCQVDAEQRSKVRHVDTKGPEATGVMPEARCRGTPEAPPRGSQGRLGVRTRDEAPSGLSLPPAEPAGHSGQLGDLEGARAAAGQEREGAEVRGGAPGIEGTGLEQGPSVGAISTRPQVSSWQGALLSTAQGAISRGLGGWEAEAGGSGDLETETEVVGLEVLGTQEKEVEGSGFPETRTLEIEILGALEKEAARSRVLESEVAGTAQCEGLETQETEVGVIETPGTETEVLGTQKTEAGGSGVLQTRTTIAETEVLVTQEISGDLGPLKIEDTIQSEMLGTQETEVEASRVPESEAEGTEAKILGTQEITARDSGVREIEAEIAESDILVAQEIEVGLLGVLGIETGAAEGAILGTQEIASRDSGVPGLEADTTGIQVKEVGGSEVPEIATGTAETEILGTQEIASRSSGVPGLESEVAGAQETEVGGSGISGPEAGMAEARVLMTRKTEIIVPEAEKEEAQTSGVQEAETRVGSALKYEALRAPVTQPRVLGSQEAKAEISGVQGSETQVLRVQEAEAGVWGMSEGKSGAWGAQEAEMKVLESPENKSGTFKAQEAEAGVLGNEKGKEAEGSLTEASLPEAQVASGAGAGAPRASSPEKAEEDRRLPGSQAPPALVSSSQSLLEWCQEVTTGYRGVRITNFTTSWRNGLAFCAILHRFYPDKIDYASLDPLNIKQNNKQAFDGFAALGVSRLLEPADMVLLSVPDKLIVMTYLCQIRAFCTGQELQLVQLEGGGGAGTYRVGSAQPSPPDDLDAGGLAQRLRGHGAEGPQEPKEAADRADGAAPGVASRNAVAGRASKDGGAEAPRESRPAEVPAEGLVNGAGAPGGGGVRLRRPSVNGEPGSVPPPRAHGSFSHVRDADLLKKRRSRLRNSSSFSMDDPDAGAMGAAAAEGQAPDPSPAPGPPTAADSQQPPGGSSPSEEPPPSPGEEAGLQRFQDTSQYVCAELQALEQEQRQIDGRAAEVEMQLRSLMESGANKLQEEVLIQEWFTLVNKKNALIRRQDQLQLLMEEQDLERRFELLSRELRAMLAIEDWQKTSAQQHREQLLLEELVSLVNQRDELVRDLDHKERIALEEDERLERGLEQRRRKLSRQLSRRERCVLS
inactive: saracatinib -0.065 | sotrastaurin -0.082 | alvocidib -0.049 | Tubastatin A 0.098 | [1] -0.002 | defactinib -0.089 | rucaparib 0.1 | [2] -0.008 | encorafenib 0.127 | [3] -0.017 | [4] 0.054 | filanesib 0.147 | zotarolimus 0.065 | idasanutlin -0.021 | alisertib -0.098 | [5] 0.119 | gefitinib -0.009 | [6] -0.026 | lapatinib 0.03 | pictilisib 0.217
